Test [1] is described as follows: qHTS assay to test for compound auto fluorescence at 535 nm (green) in HEK293 cells (AID 720680).
The nature of test [2]: qHTS assay to test for compound auto fluorescence at 535 nm (green) in HEK293 cell free culture (AID 720682). The procedure, abridged: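 No cells present: wells hold DMEM supplemented with 10% FBS, into which compound or vehicle is pinned. Green emission is then recorded (485 nm excitation, 535 nm emission) and scaled to fluorescein.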
The nature of test [3]: qHTS assay to test for compound auto fluorescence at 590 nm (red) in HEK293 cell free culture (AID 720683). The gist of the method:
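Tox21 10K library compounds were pinned into cell-free DMEM with 10% FBS and fluorescence was read at excitation 540 nm. Activity is expressed as Rose Bengal sodium equivalency.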

Test [4] can be described thus: qHTS assay to test for compound auto fluorescence at 590 nm (red) in HepG2 cell free culture (AID 720684). The gist of the method:
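Ex 540 / Em 590 nm read of compound in cell-free MEM (10% FBS). Rose Bengal sodium reference.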

A short description of test [5]: qHTS assay to test for compound auto fluorescence at 460 nm (blue) in HepG2 cell free culture (AID 720685). The procedure, abridged: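 Cell-free plates of MEM plus 10% FBS received 23 nL compound or DMSO vehicle; blue-channel (405/460 nm) intensity scored against triamterene as reference fluorophore.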
Test [6] is described as follows: qHTS assay to test for compound auto fluorescence at 535 nm (green) in HepG2 cell free culture (AID 720686).
Test [7] is described as follows: qHTS assay to test for compound auto fluorescence at 460 nm (blue) in HepG2 cells (AID 720687). The gist of the method:
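Cells (2,000/well in MEM with 10% FBS) attached overnight at 37 C, then were exposed to compound or DMSO for 1 hr at 37 C, 5% CO2. Fluorescence read at Ex/Em 405/460 nm, expressed as triamterene-equivalent signal.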

The nature of test [8]: qHTS assay to identify small molecule antagonists of the glucocorticoid receptor (GR) signaling pathway - cell viability counter screen (AID 720693). Also: nearly all actives have a fitted effect of over 55% in size.
Test [9] can be described thus: qHTS assay for identifying genotoxic compounds that show differential cytotoxicity against isogenic chicken DT40 cell lines with known DNA damage response pathways - wild type cell line (AID 743012). Also: nearly all actives have a fitted effect of over 60% in size. Also: potency is read from the fitted curve at half-maximal effect. The gist of the method: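 Viability of DNA repair-proficient chicken DT40 cells was assessed by CellTiter-Glo luminescence following 40 h compound exposure at 37 C/5% CO2.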

Test [10] is described as follows: qHTS assay for identifying genotoxic compounds that show differential cytotoxicity against isogenic chicken DT40 cell lines with known DNA damage response pathways - Rev3 mutant cell line (AID 743014). Also: nearly all actives have a fitted effect of over 55% in size. Also: potency is read from the fitted curve at half-maximal effect.
A short description of test [11]: qHTS assay to identify small molecule antagonists of the androgen receptor (AR) signaling pathway - cell viability counter screen (AID 743033; also: nearly all actives have a fitted effect of over 45% in size).
Test [12] has as its target Androgen receptor (Homo sapiens) (UniProt P10275). Kind of test: qHTS assay to identify small molecule agonists of the androgen receptor (AR) signaling pathway (AID 743036; active = well fitted activation curve with a large enough effect in the signal ratio in the repeat runs, with a control signal flat, not every such curve was filed as active; the % refers to the signal ratio). The gist of the method:
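Quantitative HTS of the Tox21 10K library in HEK293 cells bearing a stably integrated UAS-controlled beta-lactamase reporter. Compound exposure lasted 16 h at 37C. Reporter activity was detected by FRET substrate fluorescence after 2 h at room temperature.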

Test [13] shares this target. Kind of test: qHTS assay to identify small molecule agonists of the androgen receptor (AR) signaling pathway using the MDA cell line (AID 743040; also: nearly all actives have a fitted effect of over 20% in size). The procedure, abridged:
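Cell-based luciferase reporter: MDA-kb2, MMTV promoter (AR + GR response elements). 16 h compound exposure at 37C; ONE-Glo, 30 min RT, luminescence.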

Test [14] is described as follows: qHTS assay to identify small molecule antagonists of the androgen receptor (AR) signaling pathway using the MDA cell line - cell viability counter screen (AID 743041; also: nearly all actives have a fitted effect of over 45% in size). The procedure, abridged: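 In this qHTS counter assay, fluorescence intensity after CellTiter-Fluor addition indicated viability of MDA-kb2 AR-luc cells given compounds and R1881 for 16 h at 37C.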

Test [15] has as its target Androgen receptor (Homo sapiens) (UniProt P10275). The experiment in a line: qHTS assay to identify small molecule antagonists of the androgen receptor (AR) signaling pathway using the MDA cell line (AID 743042; also: nearly all actives have a fitted effect of over 55% in size). The procedure, abridged: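 MDA-kb2 cells (human breast carcinoma, stably carrying an MMTV-luciferase reporter responsive to AR and GR) were plated at 3,000 cells/well and preincubated 5 hr at 37C, then given compound plus R1881 agonist for 16 h. ONE-Glo luminescence was read.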

A short description of test [16]: qHTS assay for identifying genotoxic compounds that show differential cytotoxicity against isogenic chicken DT40 cell lines with known DNA damage response pathways - Rad54/Ku70 mutant cell line (AID 743015). Also: nearly all actives have a fitted effect of over 60% in size.
The target in test [17] is Glucocorticoid receptor (Homo sapiens) (UniProt P04150). Kind of test: qHTS assay to identify small molecule agonists of the glucocorticoid receptor (GR) signaling pathway (AID 720691; active = well fitted activation curve with a large enough effect in the signal ratio in the repeat runs, not every such curve was filed as active; the % refers to the signal ratio). The gist of the method:
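Compounds in DMSO, alongside positive controls, were added to GR-bla HeLa reporter cells and incubated 18 h at 37 C; GRE-driven beta-lactamase was detected by fluorescence after 2 h with FRET substrate at room temperature.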

For test [18] the target is unchanged. Kind of test: qHTS assay to identify small molecule antagonists of the glucocorticoid receptor (GR) signaling pathway (AID 720692; active = well fitted inhibition curve with a large enough effect in the signal ratio in the repeat runs, not every such curve was filed as active; the % refers to the signal ratio). The gist of the method:
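In a 1536-well cell format, compounds were added 4 h after seeding GR-bla HeLa cells, together with dexamethasone at 5 nM final; reporter activity was measured by FRET-substrate fluorescence following 18 h at 37 C.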

Test [19] deals with Androgen receptor (Homo sapiens) (UniProt P10275). The experiment in a line: qHTS assay to identify small molecule antagonists of the androgen receptor (AR) signaling pathway (AID 743035; active = well fitted inhibition curve with a large enough effect in the signal ratio in the repeat runs, not every such curve was filed as active; the % refers to the signal ratio). The procedure, abridged: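 Reporter HEK293 cells were exposed to compounds and R1881 overnight (16 h, 37C); beta-lactamase activity was then quantified by FRET fluorescence.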
Chain of Androgen receptor (Homo sapiens) (P10275 whole entry, looked up): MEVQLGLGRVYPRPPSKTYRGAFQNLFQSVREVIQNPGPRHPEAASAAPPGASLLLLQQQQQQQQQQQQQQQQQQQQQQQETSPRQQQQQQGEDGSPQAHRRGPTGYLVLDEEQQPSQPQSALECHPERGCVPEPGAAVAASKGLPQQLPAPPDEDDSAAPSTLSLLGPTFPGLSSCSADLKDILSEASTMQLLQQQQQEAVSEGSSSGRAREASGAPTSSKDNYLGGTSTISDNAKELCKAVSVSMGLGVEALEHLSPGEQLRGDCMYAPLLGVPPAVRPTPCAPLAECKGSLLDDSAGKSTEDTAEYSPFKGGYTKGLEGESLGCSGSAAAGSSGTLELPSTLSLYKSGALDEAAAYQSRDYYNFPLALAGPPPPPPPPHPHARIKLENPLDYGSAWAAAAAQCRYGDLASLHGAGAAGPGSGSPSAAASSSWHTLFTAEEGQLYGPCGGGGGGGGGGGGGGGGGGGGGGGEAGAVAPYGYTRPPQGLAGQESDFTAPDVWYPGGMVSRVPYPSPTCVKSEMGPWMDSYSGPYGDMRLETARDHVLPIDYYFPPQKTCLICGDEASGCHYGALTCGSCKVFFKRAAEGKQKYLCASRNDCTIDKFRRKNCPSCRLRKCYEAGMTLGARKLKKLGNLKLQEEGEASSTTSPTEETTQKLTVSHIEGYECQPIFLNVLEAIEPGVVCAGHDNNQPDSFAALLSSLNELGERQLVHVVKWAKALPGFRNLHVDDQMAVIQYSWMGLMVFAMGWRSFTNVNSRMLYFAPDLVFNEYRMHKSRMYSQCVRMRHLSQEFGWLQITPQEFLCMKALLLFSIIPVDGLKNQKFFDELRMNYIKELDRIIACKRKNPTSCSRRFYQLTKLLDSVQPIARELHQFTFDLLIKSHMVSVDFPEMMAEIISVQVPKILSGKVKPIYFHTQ

Results filed as inconclusive are left out. Activity calls are given as the source filed them. Unless noted, calls follow the shape of the dose curve; as a rule, active = well fitted curve in the direction sought with a large enough effect in the repeat runs; inconclusive = weak or mixed curves; inactive = no such curve, though single readings can be large; an effect the other way counts as inactive or inconclusive.

Chain of Glucocorticoid receptor (Homo sapiens) (P04150 whole entry, looked up): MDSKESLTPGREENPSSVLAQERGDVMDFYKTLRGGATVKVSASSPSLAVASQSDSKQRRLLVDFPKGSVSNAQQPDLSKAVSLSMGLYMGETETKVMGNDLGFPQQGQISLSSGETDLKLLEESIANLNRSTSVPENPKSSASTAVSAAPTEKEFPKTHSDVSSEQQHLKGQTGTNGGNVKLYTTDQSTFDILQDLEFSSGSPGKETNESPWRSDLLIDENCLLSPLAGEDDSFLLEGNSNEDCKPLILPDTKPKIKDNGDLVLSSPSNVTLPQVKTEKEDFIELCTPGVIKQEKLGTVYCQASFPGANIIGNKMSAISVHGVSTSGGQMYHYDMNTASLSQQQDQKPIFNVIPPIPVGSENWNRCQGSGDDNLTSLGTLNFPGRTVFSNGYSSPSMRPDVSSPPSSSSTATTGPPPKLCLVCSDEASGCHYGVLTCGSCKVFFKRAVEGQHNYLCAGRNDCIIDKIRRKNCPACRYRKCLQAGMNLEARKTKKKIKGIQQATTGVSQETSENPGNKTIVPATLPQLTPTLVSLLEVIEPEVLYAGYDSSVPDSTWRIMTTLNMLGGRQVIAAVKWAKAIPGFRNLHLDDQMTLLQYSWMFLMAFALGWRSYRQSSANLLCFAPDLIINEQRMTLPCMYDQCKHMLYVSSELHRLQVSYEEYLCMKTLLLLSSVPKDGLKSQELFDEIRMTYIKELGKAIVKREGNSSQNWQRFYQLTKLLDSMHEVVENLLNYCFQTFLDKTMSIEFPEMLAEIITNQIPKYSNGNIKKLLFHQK

Take `O=CN1CCOCC1`: the result in test [1], in test [2], in test [3], in [4], in test [5] and in [6] was inactive. For the same compound, the compound was called inactive in test [7], in test [11], in test [12], in test [13], in [14] and in [15]. For the same compound, the Potency result in test [8], in test [9] and in [10] was “inactive” in each case.

With `CCCC(C)CC` (centres undefined), the outcome in [1], in test [2], in test [3], in [4], in test [5] and in test [6] was inactive. The result in [7], in [11] and in test [14] was inactive. In addition, the Potency entry in [8], in test [9], in test [10] and in [16] was “inactive” each time.

Take `CCCCCCCCCCC`: the compound was classed as inactive in test [1], in test [2], in test [3], in test [4], in [5] and in test [6]. Also, the call in test [7], in test [18], in test [11], in test [12], in test [13] and in test [14] was inactive. The compound was classed as inactive in test [15]. In addition, the Potency entry in test [17], in test [8], in test [9], in [10] and in test [19] was “inactive” throughout.

In the case of `CCCCOC(=O)C(=O)OCCCC`, the outcome in test [1], in [2], in test [3], in test [4], in [5] and in test [6] was inactive. For the same compound, the call in test [7], in test [11] and in test [14] was inactive. Also, the Potency entry in test [17], in test [8], in test [9] and in test [10] was “inactive” throughout.

For the compound `COC(OC)C(C)c1ccccc1` (centres undefined), the outcome in test [1], in test [2], in test [3], in test [4], in test [5] and in test [7] was inactive. Also, the result in [18], in [11], in test [12], in test [13], in test [14] and in test [15] was inactive. Moreover, the Potency result in [17], in test [8], in [9], in [10], in test [16] and in test [19] was “inactive” each time.

`CCC1COC(=O)O1` (centres undefined): the result in test [1], in [2], in test [3], in [4], in [5] and in [6] was inactive. Further, the compound was classed as inactive in test [7], in test [11] and in [14]. The Potency entry in test [17], in test [8], in test [9], in [10] and in test [16] was “inactive” each time.

Consider `OC[C@@H](O)[C@H](O)[C@@H](O)[C@@H](O)CO`, for which the result in test [1], in [2], in test [3], in test [4], in [5] and in [6] was inactive. In addition, the compound was classed as inactive in test [7], in test [11] and in test [14]. Moreover, the Potency entry in test [8], in [10] and in test [16] was “inactive” in each case.

As to `C=CCOc1cc(Cl)ccc1C(=O)NCCN(CC)CC`, the call in test [1], in test [2], in test [3], in test [4], in [5] and in test [6] was inactive. For the same compound, the call in test [7], in test [18], in [11] and in test [14] was inactive. The Potency entry in [17] and in test [8] was “inactive” each time. In addition, the values for the Potency in test [9] and in test [10] were 15 µM (active) and 29.8 µM (active), respectively.

For `O=C1c2ccccc2-c2ccccc21`, the result in test [1], in [2], in test [3], in [4], in test [5] and in test [7] was inactive. Moreover, the result in [18], in test [11], in [12], in test [13], in [14] and in [15] was inactive. The Potency result in test [17], in [8], in [10], in test [16] and in test [19] was “inactive” each time.

These data come from PubChem BioAssay (Tox21).
